Assay results from PubChem BioAssay AID1159580 (chemical genetic matrix, 2015).
Several values for one entry are separate records, joined by “and”; a condition that tells them apart may be missing. Equal values may be shown once. The campaign covered roughly 5,500 compounds. About 2,000 (36%) were called active. Not shown: some 18% with an inconclusive outcome. Cut-off read from the data, not from the text of the source: active = normalized growth mostly below about 0.91 (no sharp cut-off); inconclusive = no clear call, values can overlap the other calls; inactive = mostly above about 0.92. This is one part of the list.

Assay: chemical genetic growth profiling, strain panel (AID 1159580);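 note: tested at 20 µM; growth read once vehicle control cultures reached saturation at 30 °C; 1 = growth at the plate median or of vehicle wells; lower values mean less growth of the strain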
Details: S. cerevisiae deletion strains, growth OD

Measured: normalized growth

COc1ccc(C(CN(C)C)C2(O)CCCCC2)cc1 (stereo unspecified)
inactive: locus YAL013W, strain DEP1, hits give low values 1.01 | locus YAL021C, strain ccr4, hits give low values 0.976 | locus YAL026C, strain drs2, hits give low values 0.995 | locus YAL030W, strain snc1, hits give low values 0.988 | locus YBL061C, strain skt5, hits give low values 0.992 | locus YBR009C, strain hhf1, hits give low values 1.01 | locus YBR021W, strain FUR4, hits give low values 1.02 | locus YBR023C, strain chs3, hits give low values 1.01 | locus YBR171W, strain sec66, hits give low values 0.982 | locus YBR229C, strain ROT2, hits give low values 1.01 | locus YBR231C, strain swc5, hits give low values 1.03 | locus YBR279W, strain paf1, hits give low values 1.01 | locus YCL011C, strain gbp2, hits give low values 0.994 | locus YCL016C, strain dcc1, hits give low values 1.01 | locus YCL029C, strain bik1, hits give low values 0.979 | locus YCL069W, strain vba3, hits give low values 0.974 | locus YCR088W, strain abp1, hits give low values 0.99 | locus YDL005C, strain med2, hits give low values 0.978 | locus YDL035C, strain GPR1, hits give low values 1.02 | locus YDL040C, strain nat1, hits give low values 0.962 | locus YDL074C, strain BRE1, hits give low values 1.03 | locus YDL101C, strain DUN1, hits give low values 1.02 | locus YDL134C, strain PPH21, hits give low values 1.02 | locus YDL185W, strain tfp1, hits give low values 0.997 | locus YDL192W, strain arf1, hits give low values 0.991 | locus YDR001C, strain nth1, hits give low values 0.986 | locus YDR069C, strain doa4, hits give low values 0.973 | locus YDR101C, strain arx1, hits give low values 0.986 | locus YDR137W, strain rgp1, hits give low values 0.971 | locus YDR150W, strain NUM1, hits give low values 1.01 | locus YDR159W, strain sac3, hits give low values 0.974 | locus YDR162C, strain NBP2, hits give low values 0.985 | locus YDR195W, strain ref2 0.975 | locus YDR297W, strain sur2, hits give low values 0.994 | locus YDR318W, strain mcm21, hits give low values 0.996 | locus YDR334W, strain swr1, hits give low values 0.97 | locus YDR335W, strain msn5, hits give low values 0.996 | locus YDR388W, hits give low values 0.988 | locus YDR392W, strain spt3, hits give low values 0.985 | locus YDR502C, strain sam2, hits give low values 0.99 | locus YEL003W, strain gim4, hits give low values 0.976 | locus YEL037C, strain rad23, hits give low values 0.974 | locus YEL061C, strain CIN8 (second series), hits give low values 0.98 | locus YEL061C, strain CIN8, hits give low values 1.01 | locus YER015W, strain faa2, hits give low values 1.01 | locus YER016W, strain bim1, hits give low values 0.972 | locus YER110C, hits give low values 0.99 | locus YER111C, strain swi4, hits give low values 0.994 | locus YER155C, strain BEM2 (second series), hits give low values 0.962 | locus YER155C, strain BEM2, hits give low values 0.987 | locus YER167W, strain BCK2, hits give low values 1.01 | locus YFR010W, strain ubp6, hits give low values 0.987 | locus YGL078C, strain dbp3, hits give low values 0.989 | locus YGL086W, strain mad1, hits give low values 0.996 | locus YGL167C, strain pmr1, hits give low values 0.979 | locus YGL173C, strain kem1, hits give low values 0.987 | locus YGL227W, strain vid30, hits give low values 0.988 | locus YGL240W, strain doc1, hits give low values 0.992 | locus YGL248W, strain PDE1, hits give low values 1.01 | locus YGL253W, strain hxk2, hits give low values 0.999 | locus YGR078C, strain PAC10, hits give low values 1 | locus YGR135W, strain pre9, hits give low values 0.985 | locus YGR229C, strain SMI1, hits give low values 1.02 | locus YGR252W, strain gcn5, hits give low values 0.973 | locus YHR013C, strain ard1, hits give low values 0.932 | locus YHR027C, strain rpn1, hits give low values 0.987 | locus YHR030C, strain SLT2, hits give low values 1.01 and 1 | locus YHR079C, strain IRE1 (second series), hits give low values 0.99 | locus YHR079C, strain IRE1, hits give low values 1.01 | locus YHR094C, strain hxt1, hits give low values 0.997 | locus YHR129C, strain ARP1, hits give low values 1.01 | locus YHR142W, strain chs7, hits give low values 0.974 | locus YHR200W, strain rpn10, hits give low values 0.996 | locus YIL066C, strain RNR3, hits give low values 1.01 | locus YIL073C, strain SPO22, hits give low values 1.04 | locus YIL125W, strain kgd1, hits give low values 0.998 | locus YIR030C, strain dcg1, hits give low values 0.986 | locus YJL092W, strain hpr5, hits give low values 0.976 | locus YJL095W, strain BCK1 (second series), hits give low values 0.984 | locus YJL095W, strain BCK1, hits give low values 1.01 and 0.997 | locus YJL115W, strain asf1, hits give low values 0.958 | locus YJL129C, strain trk1, hits give low values 0.989 | locus YJL134W, strain LCB3, hits give low values 1.01 | locus YJL154C, strain vps35, hits give low values 0.974 | locus YJL164C, strain tpk1, hits give low values 1 | locus YJL166W, strain qcr8, hits give low values 0.971 | locus YJL168C, strain set2, hits give low values 0.997 | locus YJL187C, strain SWE1 (second series), hits give low values 1.01 | locus YJR043C, strain POL32, hits give low values 1 | locus YJR066W, strain TOR1, hits give low values 0.979 | locus YJR075W, strain HOC1, hits give low values 1.02
